Data as given in PubChem BioAssay AID1377 (University of Pittsburgh Molecular Library Screening Center, 2008).
About 830 (0.38%) of roughly 220,000 compounds were called active. Many of the other results were omitted from the sample, so actives are more common in it than they were. A number with no mark means an inactive call.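 The calls were made as follows: active = activation, scaled between plate controls, above about 75% (limit read from the data); inactive = activation under that limit.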

test: rescue of L929 cells from zVAD death – primary screen (AID 1377); conditions: L929 zVAD necroptosis rescue, ATP luminescence, 24 h, at 10 µM, hits give high values; with zVAD 60 µM unless noted;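 also: 0% = zVAD with DMSO and 100% = DMSO alone without zVAD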

In order of rising viability rescue:
1. COc1ccccc1NC(=O)CSc1nnc(-c2ccoc2C)n1CCc1ccccc1  -0.28% [with zVAD 20 µM]
2. CCCn1c(SCC(=O)Nc2cccc(C(=O)OCC)c2)nnc1-c1ccoc1C  -0.07% [with zVAD 20 µM]
3. Cc1ccccc1NC(=O)CNc1ccccc1N1CCCCC1  0.17% [with zVAD 20 µM]
4. CCCCn1c(=O)c(CCC(=O)OCC(=O)Nc2ccc(C)c(Cl)c2)nc2ccccc21  0.2% [with zVAD 20 µM]
5. CCCCC(CCC(=O)Nc1ccc(C(=O)OCC)cc1)C(=O)O (stereo not drawn)  0.34% [with zVAD 20 µM]
6. CC(=O)Nc1cccc(-c2csc(Nc3cccc(C)n3)n2)c1  0.49% [with zVAD 20 µM]
7. Cc1cccc(NC(=O)/C=C/c2ccc3c(c2)OCO3)n1  0.85% [with zVAD 20 µM]
8. CC(C)C(=O)Nc1ccc2c3c(cccc13)CC2  1.59% [with zVAD 20 µM]
9. CCN1CCCC1CNC(=O)c1cc2c(=O)n(C)c3ccccc3c2n1C (stereo not drawn)  22.7% [with zVAD 20 µM]
10. COc1ccc(C(CCN(Cc2ccc(OC)c(OC)c2)C(=O)CCl)c2ccccc2)cc1 (stereo not drawn)  36.4% [with zVAD 20 µM]
11. Cn1cccc1C(=O)Nc1nccs1  66.4% [with zVAD 20 µM]

In order of falling viability rescue:
1. CCOC(=O)/C(C#N)=C/c1ccc(N2CCCCC2)cc1  68.5%
2. Cc1cc(NC(=O)Nc2ccc(Cl)cc2)n(-c2ccccc2)n1  22.9%
3. CCC1CCCCN1CCCNC(=O)c1cc2c(Cl)nc3ccccc3c2s1 (stereo not drawn)  18%
4. COCCCNC(=O)c1ccc2c(c1)ncn2-c1ccccc1OC  13.6%
5. O=C(Nc1cccnc1)c1cc([N+](=O)[O-])ccc1Cl  13.3%
6. COC(=O)C1=C(C)N(C(C)c2ccccc2)C(=O)/C1=C\c1ccco1 (stereo not drawn)  10.9%
7. Cc1ccc(N2C(=O)C(CC(=O)Nc3cccc(F)c3)N(CCc3ccncc3)C2=O)cc1 (stereo not drawn)  6.31%
8. CCc1c(SCCC(=O)O)nc2ccccc2c1C  5.34%
9. Cn1c(C(=O)NCCCN2CCN(c3cccc(Cl)c3)CC2)cc2c(=O)n(C)c3ccccc3c21  4.61%
10. C=CCO/N=C/C1=C(O)C(C(=O)OC)C(C)(C)CC1=O (stereo not drawn)  4.04%
11. Cc1ccc(CNC(=O)CCNS(=O)(=O)c2ccc(Br)s2)cc1  3.55%
12. Cc1ccc(NC(=O)NC(=O)N(C2CCCCC2)S(=O)(=O)c2ccccc2)cc1  2.56%
13. CCOC(=O)c1cn[nH]c1NC(=S)Nc1ccccc1  2.47%
14. O=C(CC1SCCNC1=O)Nc1ccc(Cl)cc1 (stereo not drawn)  2.38%
15. COc1ccccc1-n1cnc2cc(C(=O)NCC3CCCO3)ccc21 (stereo not drawn)  1.84%
16. O=C1NC(c2ccccc2)=NC1(Nc1ccccn1)C(F)(F)F (stereo not drawn)  1.82%
17. O=C(c1ccncc1)c1ccc([N+](=O)[O-])cc1  1.69%
18. CC(=O)NC1C(Oc2ccc(C=O)cc2)OC(COC(C)=O)C(OC(C)=O)C1OC(C)=O (stereo not drawn)  1.66%
19. O=C(CCN1CCN(c2ccccc2)CC1)NNC(=S)Nc1ccccc1  1.61%
20. Cc1ccc2cc(/C=N/Nc3ccc(C(=O)O)cc3)c(Cl)nc2c1  1.59%
21. Cc1ccc(C(=O)Cn2cccn2)cc1  1.57%
22. Cn1c2ccc(F)cc2c2nnc(NN)nc21  1.53%
23. Cc1ccc(NC(=O)c2ccccn2)cc1S(=O)(=O)N1CCOCC1  1.5%
24. NC(=O)c1ccc(NC(=O)COC(=O)c2ccc([N+](=O)[O-])cc2)cc1  1.41%
25. CC(NC(=O)Nc1ccc2c(c1)OCO2)c1ccncc1 (stereo not drawn)  1.29%
26. O=C(O)c1ccccc1-c1ccccc1C(=O)Nc1nccs1  1.12%
27. O=C(COC(=O)c1ccc(Cl)nc1)NCc1cccs1  1%
28. COc1ccccc1OCc1ccc(C(=O)N2CCN(C)CC2)o1  0.99%
29. CCN(c1ccccc1)S(=O)(=O)c1ccc(C(=O)Nc2nccs2)cc1  0.94%
30. Cc1noc(C)c1C(=O)OCC(=O)N1CCN(S(=O)(=O)c2ccc3ccccc3c2)CC1  0.85%
31. CC(=O)NCCC(=O)Nc1cc(S(=O)(=O)N2CCOCC2)ccc1N1CCOCC1  0.76%
32. O=C(Nc1cccc(F)c1)N1C2CCC1CC(O)(c1cccnc1)C2 (stereo not drawn)  0.67%
33. Cc1cc(C)nc(NNC2=CC(=O)CC(C)(C)C2)n1  0.66%
34. O=C(COC(=O)/C=C/c1nc2ccccc2s1)Nc1ccccc1Oc1ccccc1  0.66%
35. COc1cc(NS(=O)(=O)c2ccc(N/C=C(\C=O)c3nc4cc(Cl)ccc4o3)cc2)nc(OC)n1  0.63%
36. CC(=O)Nc1ccc(/C=C/C(=O)c2ccccc2)cc1  0.6%
37. CC(C)(C)NC(=O)C(=O)NCc1ccncc1  0.53%
38. COc1ccc(/C(N)=N/OC(=O)Cc2ccccc2)cc1  0.52%
39. C=CCNC(=O)CC12CC3CC(C1)CC(CC(=O)NCC=C)(C3)C2  0.48%
40. CC1CCCCC1NC(=O)CO/N=C/c1ccc(OC(F)F)cc1 (stereo not drawn)  0.48%
41. COCCN1C2=C(COC(C)(C)C2)C(=S)NC1c1ccccc1 (stereo not drawn)  0.35%
42. NNC(=O)c1ccc(Cl)cc1Cl  0.33%
43. O=C(c1ccc(F)cc1)C1CCN(Cc2cn[nH]c2-c2ccccc2)CC1  0.29%
44. O=C(C/C(=N\NC(=O)c1ccccc1Br)C(F)(F)F)c1cccs1  0.26%
45. COC(=O)C1=C(C(=O)OC)[C@@H]2N(C)c3ccccc3[C@@]23C[C@@H](C(=O)OC)N(C(C)=O)C3=N1  0.26%
46. Cc1cccc(NC(=O)CSc2nc3c(c(=O)[nH]2)CCCC3)c1C  0.25%
47. CCc1ccccc1N1CN(Cc2ccco2)CNC1=S  0.22%
48. Cc1nn(C)cc1CNC(=O)Nc1ccc(Cl)cc1  0.19%
49. CN(C(=O)CCn1c(=S)oc2ccccc21)C1CCCCC1  0.16%
50. CCn1c(CN2C(=O)CSc3ccccc32)n[nH]c1=S  0.15%
51. COc1ccc(-c2nc3cnccn3c2NC(C)(C)CC(C)(C)C)cc1O  0.13%
52. NC(=O)C1(N2CCCCC2)CCN(C2CC(=O)N(Cc3ccc(N4CCCC4=O)cc3)C2=O)CC1 (stereo not drawn)  0.13%
53. O=C(Nc1cccc(-c2nc3ccccc3[nH]2)c1)c1ccc(C(=O)Nc2cccc(-c3nc4ccccc4[nH]3)c2)cc1  0.11%
54. Cc1cc(C)cc(NS(=O)(=O)c2ccc(F)cc2)c1  0.04%
55. Cc1ccc(NC(=S)NC(=O)/C=C/c2ccc(Cl)cc2)cc1  0.00667%
56. COC(=O)Cn1cc(/C=C/[N+](=O)[O-])c2ccccc21  -0.01%
57. Cc1cc(C(=O)N2CCC(C(=O)O)CC2)c(C(F)(F)F)o1  -0.1%
58. CCOC(=O)C1(Cc2ccc(Cl)cc2)CCN(C(=O)C2=NNC(=O)CC2)CC1  -0.11%
59. CN(C)S(=O)(=O)Oc1ccccc1C(=O)Nc1ccccc1Cl  -0.16%
60. COc1ccc(C(=O)NNC(=O)c2cnccn2)cc1[N+](=O)[O-]  -0.17%
61. Clc1cc(-c2ccc(/C=N/n3cnnc3)o2)ccc1Br  -0.31%
62. CCCCN1C(=O)CC(N2CCOCC2)C1=O (stereo not drawn)  -0.32%
63. Cc1cccc(CSc2nc3c(c(=O)n2C)SCC3)c1  -0.37%
64. COc1cc([C@H](Cc2ccccc2)NC(C)=O)oc(=O)c1  -0.39%
65. COc1ccc(N2C(=O)C3C(C2=O)C(C(=O)c2ccccc2)N2CCCC32)cc1 (stereo not drawn)  -0.53%
66. O=C(c1ccco1)N1CCN(CCOc2ccccc2)CC1  -0.6%
67. Cc1ccc(C(=O)Nc2ccccc2C(=O)NC2CCCCC2)cc1S(=O)(=O)N1CCOCC1  -0.61%
68. CC(NC(=S)NC1CCCCC1)C(c1ccccc1)N1CCOCC1 (stereo not drawn)  -0.76%

For `O=C(c1ccco1)N1CCN(C(=O)c2ccc(COc3ccc(F)cc3)o2)CC1`, the viability rescue was 77.8% [with zVAD 20 µM] (active).
With `Cn1ccc(NC(=O)Nc2ccc(Cl)cc2)n1` the viability rescue was 75.5% (active).
With `CC(C)NC(=O)NC(=O)COC(=O)c1ccc(NC(=O)CC#N)cc1` the viability rescue was 78.9% (active).
With `CC1CCCC(C)N1CCCNC(=O)c1cc2c(=O)n(C)c3ccccc3c2n1C` (stereo not drawn) the viability rescue was 80.8% [with zVAD 20 µM] (active).
With `CCn1c(SCC(=O)Nc2nc3ccc(OC)cc3s2)nnc1-c1ccoc1C` the viability rescue was 88.1% [with zVAD 20 µM] (active).
For `CC(=O)Nc1ccc(NC(=S)NC(=O)/C=C/c2ccccc2)cc1`, the viability rescue was 80.5% (active).
For `Cc1ccccc1NC(=O)CSC1=NCCN1`, the viability rescue was 101% [with zVAD 20 µM] (active).
With `CC(=O)Nc1cccc(-c2cnc3ccccc3n2)c1` the viability rescue was 82.7% (active).
For `COc1ccc(-n2cnc3cc(C(=O)NC4CCCC4)ccc32)cc1`, the viability rescue was 76.5% (active).
With `C[C@@H]1C[C@@H]2O[C@H]2/C=C\C=C\C(=O)Cc2c(Cl)c(O)cc(O)c2C(=O)O1` the viability rescue was 83% (active).
In the case of `Cc1cccc(NC(=O)Nc2ccc3c(c2)OCO3)n1`, the viability rescue is reported as 75.5% (active).
In the case of `CCOc1ccc(C(=O)Nc2nccs2)cc1[N+](=O)[O-]`, the viability rescue is reported as 80.9% (active).
In the case of `CC(=O)Oc1ccc(C(=O)Nc2nccs2)cc1`, the viability rescue is reported as 101% [with zVAD 20 µM] (active).
In the case of `Cc1ccc(NC(=O)NC2CCCCC2)cc1S(=O)(=O)N1CCOCC1`, the viability rescue is reported as 75.4% (active).
